ADAM10 inh – human ADAM10 inhibitors, primary screen, biochemical, QFRET, HTS. Disintegrin and metalloproteinase domain-containing protein 10 (Homo sapiens), O14672. 370,000 tested, 0.62% active. recombinant ADAM10, EDANS/DABCYL FRET peptide cleavage, 3 h. inhibition, % at 7 µM;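 active = inhibition above a per-campaign cutoff equal to the mean of compounds falling between control-based bounds plus 3 SD, cut at about 20% in these data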;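 note: 0% = DMSO wells while the 100% control is not disclosed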
rCAG RNA binder – binders of r(CAG) RNA repeats, primary screen, biochemical, fluorescence | 370,000 tested, 1.3% active | r(CAG) RNA repeat, TO-PRO-1 dye displacement fluorescence | inhibition, % at 3 µM | AID 651821, 2012;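 active = inhibition above the plate cutoff, the mean of all test compounds on that plate plus 3 SD, cut at about 35% in these data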;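 note: 0% = DMSO alone and 100% = 100 µM mitoxantrone as full dye displacement; higher means more dye released from RNA so lower well fluorescence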
NR3A LBD binder – binders of NR3A ligand-binding domain, primary screen, biophysical, differential scanning fluorimetry, uHTS. Glutamate receptor ionotropic, NMDA 3A (GRIN3A) ligand-binding domain. NR3A LBD differential scanning fluorimetry, Tm shift; 0% = protein alone, 100% = glycine-bound protein. Tm shift relative to glycine control, % at 25 µM. 340,000 tested, 2.5% active. AID 1259313, 2017;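 active = melting temperature shift of at least 10% of the positive control shift, at one fixed dose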
KLK7 zymogen act – proKLK7 zymogen activators, primary screen, biochemical, fluorescence intensity | Kallikrein-7 (Homo sapiens), P49862 | 370,000 tested, 0.9% active | AID 652039, 2013 | purified proKLK7, EDANS-DABCYL substrate fluorescence; 100% is mature enzyme control, 0% vehicle | activation, % at 7 µM;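 active = activation above the mean of all tested compounds plus 3 SD, computed per campaign excluding outliers beyond control limits, cut at about 13% in these data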
Target sequence (P49862 whole entry, looked up): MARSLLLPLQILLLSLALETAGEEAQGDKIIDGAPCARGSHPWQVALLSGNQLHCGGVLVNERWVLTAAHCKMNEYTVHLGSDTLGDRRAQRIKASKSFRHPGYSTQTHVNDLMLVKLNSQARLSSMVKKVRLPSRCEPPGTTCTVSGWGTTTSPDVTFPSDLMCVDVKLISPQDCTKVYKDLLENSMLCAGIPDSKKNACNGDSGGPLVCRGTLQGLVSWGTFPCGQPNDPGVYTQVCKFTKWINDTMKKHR
ADAM17 inh – ADAM17 inhibitors, primary screen, biochemical, QFRET. inhibition, % at 6.95 µM. recombinant ADAM17, EDANS/DABCYL FRET peptide cleavage. 370,000 tested, 0.83% active;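 active = inhibition above the mean of compounds lying between control limits plus 3 SD, set per campaign, cut at about 8.5% in these data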;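 note: 0% = DMSO-only wells as the low control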
AHR activator – AHR activators, primary screen, cell-based, luminescence, luciferase reporter, human | Aryl hydrocarbon receptor (Homo sapiens), P35869 | 320,000 tested, 2.5% active | AHR-responsive luciferase reporter cells | AID 2796, 2010 | activation, % at 5 µM; in the data active = activation above about 47%;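 note: 0% = vehicle wells and 100% = reference agonist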
The depositor's hits bear a star; i = inactive; / = no result shown. Only some compounds are listed: those with a hit (about 7% of all), similar ones and a draw of the others.

SMILES	ADAM10 inh	rCAG RNA binder	NR3A LBD binder	KLK7 zymogen act	ADAM17 inh	AHR activator
Cc1ccc(O)c(NC(=O)c2ccco2)c1	2	-1	2	0	-6	11
COc1ccc(-c2nc(N)nc(C)c2-c2ccc(Cl)cc2)c(O)c1	15	0	-11	-1	4	23
COc1ccc(/C=N/NC(=O)c2ccncc2)cc1CN1CCOCC1	4	-5	12*	-1	-3	4
O=CN1Cc2[nH]c3ccccc3c2N(c2ccc(Cl)cc2)C1=O	-11	4	-1	1	-5	65*
O=C(NCCc1csc(-c2cccnc2)n1)c1ccc(Br)o1	-8	4	4	0	0	65*
COc1cccc2sc(Nc3nc4ccc(NC(C)=O)cc4s3)nc12	i	49*	31*	-71	-201	5
CCn1c(CSc2nc3ccccc3[nH]2)nc2cc(C(=O)O)ccc21	-409	-1	-1	0	-103	60*
CC[C@H]1C=C[C@@H](C(=O)NS(=O)(=O)c2ccc(C)cc2)N(C(C)=O)C1	-24	5	/	0	-5	/
CSC1=NC(C(Cl)(Cl)Cl)N=C(c2ccc(C)cc2)N1 (stereo not drawn)	2	-2	-2	0	-1	67*
CC(C)(C)OC(=O)NCc1ccc(NC(=O)c2nc[nH]c2C(=O)NCCCNC(=O)c2[nH]cnc2C(=O)Nc2ccc(CNC(=O)OC(C)(C)C)cc2)cc1	/	/	-3	/	/	-2
CCOC(=O)Cn1c(=NC(=O)c2sc3ccccc3c2Cl)sc2cc(S(N)(=O)=O)ccc21	-25	14	3	-2	-5	1
CCC1(c2ccccc2)NC(=O)N(CC(=O)Nc2ccccc2N2CCCC2)C1=O (stereo not drawn)	-8	-7	2	-1	-5	3
CC(=O)Nc1cc2nn(-c3ccccc3)nc2cc1Cl	-66	-3	1	1	-21	57*
Cc1ccc(Cn2nnc3c2-c2ccccc2S(=O)(=O)N(C)C3)cc1	3	2	/	1	-2	/
O=c1c(-c2ccco2)[n+]([O-])c2ccccc2n1OCc1c(F)cccc1F	-12	3	-1	-2	-2	49*
CCOc1ccc(OCCOCCOc2ccccc2Cl)cc1	4	-5	18*	0	3	8
CC(C)c1ccc(CNC(=O)CCc2ccccc2)cc1	4	-7	-2	0	-3	4
Cc1ccc(NC(=O)CC2Nc3ccccc3NC2=O)cc1Cl (stereo not drawn)	-62	31	10*	-3	-23	/
Cc1cc(C)cc(NC(=S)Nc2ccc(Cl)c(Cl)c2)c1	-3	6	22*	0	-3	1
CCC1CCCCN1CCCNC(=O)CN1C(=O)COc2ccccc21 (stereo not drawn)	-8	-1	2	-1	-6	1
Nc1ccc(C(=O)CC(=O)Nc2ccc(Cl)cc2)cc1	-10	9	12*	0	-6	1
Clc1ccc2c(NCc3ccccn3)ncnc2c1	-10	3	-2	-1	-6	59*
COc1ccc(CCN2C(=O)C(Oc3ccccc3C)C2c2ccc3c(c2)OCO3)cc1 (stereo not drawn)	0	-3	0	1	2	1
COc1ccc(/C(C)=N/NC(=S)NCCc2ccccc2)c(O)c1	9	12	23*	2	0	6
Cc1c(CCC(=O)N[C@@H](CC(C)C)C(=O)O)c(=O)oc2cc3oc4c(c3cc12)CCCC4	-179	29	-2	-2	-74	-1
SMILES	ADAM10 inh	rCAG RNA binder	NR3A LBD binder	KLK7 zymogen act	ADAM17 inh	AHR activator
O=C(/C=C/c1c(Cl)cccc1Cl)Nc1ccncc1	5	9	27*	0	-2	-2
CC1Oc2cc3oc4c(O)c(O)ccc4c(=O)c3c(O)c2C1(C)C (stereo not drawn)	/	/	20*	/	/	8
Cc1sc2ncnc(N(C)Cc3cccs3)c2c1C	4	-4	11*	0	0	-7
Nc1ccc2nc(-c3cccc(-c4nc5ccc(N)cc5[nH]4)c3)[nH]c2c1	0	22	/	0	-5	7
COc1ccc2c(c1)CN(C)S(=O)(=O)c1ccccc1-2	-19	0	13*	0	-5	/
COCCNC(=O)c1c(N)n(CCCn2ccnc2)c2nc3ccccc3nc12	i	5	2	5	-497	53*
CCCOc1ccc(CNC(=O)C2CCN(C(=O)N3CCOc4ccccc43)CC2)cc1	-7	0	0	0	0	-1
CC(C)(C)NC(=O)C1(C)CCC(=O)N1C1CC1 (stereo not drawn)	-14	0	/	1	-2	/
COC(=O)[C@]12C[C@H](CC(=O)NCc3ccc(OC)c(OC)c3)C(=O)N(Cc3ccccc3)C1=C[C@H](C(C)(C)C)O[C@@H]2C	-2	1	/	0	1	/
O=C(O)c1cc2nc3c(c(C(F)(F)F)n2n1)CCc1ccccc1-3	-4	7	11*	0	-7	4
CCn1nnc(-c2ccccc2NS(=O)(=O)c2ccc(C(=O)OC)cc2)n1	2	-3	12*	0	3	0
C=C(C)COc1ccc(-c2nc(N)ncc2-c2ccc(Cl)cc2)c(O)c1	5	4	20*	0	3	11
C=CCN1[C@@H](CC(C)C)COc2cc(N3CCSCC3)ccc2S1(=O)=O	1	4	/	0	-2	/
COC(=O)[C@@]12OC[C@]34[C@H]([C@@H](O)[C@@H]1O)[C@@]1(C)C(=O)C(O[C@@H]5OC(CO)[C@@H](O)[C@@H](O)[C@@H]5O)=C[C@@H](C)[C@@H]1C[C@H]3OC(=O)[C@H](OC(=O)/C=C(\C)C(C)(C)OC(C)=O)[C@@H]24 (stereo partly drawn)	/	/	-3	/	/	4
CC(C)=CCOc1c2ccoc2cc2oc(=O)ccc12	-6	2	-2	0	-2	51*
CC(=O)Nc1ccc(OS(=O)(=O)c2ccccc2C)cc1	-1	-4	1	0	-9	2
CN(C)S(=O)(=O)c1cccc(NC(=S)NC(=O)c2ccco2)c1	-7	2	2	0	-3	/
COc1ccc(OC)c(S(=O)(=O)CC(=O)c2cc3ccccc3oc2=O)c1	-8	16	/	0	-2	/
O=C(Nc1ccc(NC(=O)C2CC2)cc1)c1cccs1	-4	0	17*	0	0	0
O=C1CCC[C@H]2C[C@H](NCc3cccc(Cl)c3)CC[C@]23CCCN13	0	/	/	/	-1	/
COc1ccc2oc(=O)c(C(=O)C[n+]3cccc(C)c3)cc2c1	-8	5	0	-1	-5	-2
CC(=O)Nc1ccc2nc(NC(=O)COc3ccccc3)sc2c1	-1	0	1	0	-6	40

Compound activity from PubChem.
